# Only some compounds are listed: those with a hit (about 0.85% of all), similar ones and a draw of the others.
# pAkt inh: inhibitors of Akt phosphorylation; 360,000 compounds, 0.32% hits; activity change, % for hits at 50 µM; Neuro2A IGF-stimulated pAkt S473 HTRF, 20 min; hits give low values; in the data active = activity change below about -80%; note: % is set by controls: 0 for no effect and ±100 for the full control effect
#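 Single-point screen (50 µM final compound) in Neuro2A cells stimulated 20 min with 6 nM IGF at 37 deg C. After lysis, Ser473-phosphorylated Akt read by HTRF (ex 330 nm, em 615/665 nm) as the 665/615 ratio.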
# CCT chaperon mod: modulators of cytosolic chaperonin (CCT/TRiC) activity; purified chaperonin ATPase assay, HTRF ADP detection, 30 min; activity change, % (concentration not given with the values), hits read low; 360,000 compounds, 0.3% hits; AID 651819; in the data active = activity change below about -30%; note: % is set by controls: 0 for no effect and ±100 for the full control effect
#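 Enzyme 40 or 20 nM (batch-dependent) in Tris pH 7.4/KCl/MgCl2/DTT; cpd 76 uM single point; ATP 10 uM; 30 min 37 °C; Transcreener ADP HTRF detection, 30 min RT; ratio 665/615.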
# mIDH1 inhibitor: inhibitors of human mutant IDH1 R132H; AID 602179; 390,000 compounds, 0.093% hits; Potency, µM (series often up to 76.6 µM), for the others: at the top dose activity change, negative = inhibition, usual class: inhibitors; O75874; IDH1-R132H enzyme, NADPH consumption, diaphorase/resazurin fluorescence; note: potency is the fitted concentration of half-maximal effect; % is set by controls: 0 for no effect and ±100 for the full control effect; nearly all actives have a fitted effect of over 65% in size
#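 IDH1-R132H (0.5 ug/mL) preincubated 30 min with compound, then NADPH (0.016 mM) and alpha-KG (2 mM) added; 80 min at RT, pH 7.5. Remaining NADPH coupled via diaphorase/resazurin to fluorescence (540/590 nm); concentration-response curves normalized to no-enzyme control.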
# Mm-Cpn inhibitor: inhibitors of Methanococcus maripaludis chaperonin TRiC (MmCpn); AID 504842; purified Mm-Cpn ATPase, ADP Transcreener TR-FRET; 330,000 compounds, 0.031% hits; Potency, µM (top dose mostly 76.9 µM), without a hit: at the highest dose activity, negative = inhibition, usual class: inhibitors; note: potency is the fitted concentration of half-maximal effect; % is set by controls: 0 for no effect and ±100 for the full control effect; nearly all actives have a fitted effect of over 80% in size
#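 Inhibition of chaperonin ATP hydrolysis is measured as reduced ADP production, detected by competitive TR-FRET in which signal falls with ADP. Final enzyme 25 nM and ATP 10 uM, reacted 30 min at 37°C.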
# GRP78 ERSR act: induces the endoplasmic reticulum stress response in human glioma cells. U87-MG GRP78 promoter luciferase reporter, 16 h. Potency, µM, for inactives: at the top dose activation, usual class: activators. 420,000 compounds, 0.02% hits; note: potency is the fitted concentration of half-maximal effect; series mostly up to about 76 µM; % of control where 0% means no effect; nearly all actives have a fitted effect of over 35% in size
#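 Stably transfected U87-MG glioma cells carrying a GRP78-based luciferase sensor; 16 h compound incubation. Luminescence end-point read 10 min after Bright-Glo addition at room temperature.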
# GLS inhibitor: glutaminase GLS (human) inhibition. O94925. GLS enzymatic activity, qHTS titration. Potency, µM (doses to about 45.5 µM), without a hit: at the highest dose activity change, negative = inhibition, hits mostly inhibitors. 410,000 compounds, 0.21% hits; note: potency is the fitted concentration of half-maximal effect; % is set by controls: 0 for no effect and ±100 for the full control effect
# Target sequence (O94925 whole entry, looked up): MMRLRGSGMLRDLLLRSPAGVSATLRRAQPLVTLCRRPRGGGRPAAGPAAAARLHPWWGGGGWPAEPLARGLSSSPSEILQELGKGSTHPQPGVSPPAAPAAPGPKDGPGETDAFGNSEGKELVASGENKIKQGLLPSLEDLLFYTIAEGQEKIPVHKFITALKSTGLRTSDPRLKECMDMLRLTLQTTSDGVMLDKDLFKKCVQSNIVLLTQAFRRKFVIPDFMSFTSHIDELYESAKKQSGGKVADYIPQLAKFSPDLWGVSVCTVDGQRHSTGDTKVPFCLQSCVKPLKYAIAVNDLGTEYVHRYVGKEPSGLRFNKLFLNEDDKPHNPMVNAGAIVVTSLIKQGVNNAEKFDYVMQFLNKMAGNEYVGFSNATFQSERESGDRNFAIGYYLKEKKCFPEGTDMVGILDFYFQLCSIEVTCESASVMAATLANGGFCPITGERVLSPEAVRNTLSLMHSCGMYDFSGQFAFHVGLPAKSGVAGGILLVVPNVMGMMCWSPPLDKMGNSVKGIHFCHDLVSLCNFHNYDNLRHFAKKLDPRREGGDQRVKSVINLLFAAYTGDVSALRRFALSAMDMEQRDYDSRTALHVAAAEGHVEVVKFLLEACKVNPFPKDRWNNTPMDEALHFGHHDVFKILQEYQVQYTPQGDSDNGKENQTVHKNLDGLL
#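 Human kidney-isoform GLS in 45 mM KH2PO4 pH 8.2, 0.02% Tween-20, with compound, started with 1mM L-Glutamine (added stock). Glutamate oxidase/HRP/Amplex red coupled fluorescence read at start and after 30 min at RT.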
# The depositor's hits bear a star; i = inactive; ? = inconclusive; nt = not tested or not shown. Unless noted, calls come from the whole dose curve; as a rule, active = well fitted curve in the direction sought with a large enough effect; inconclusive = small, poorly fitted or top-dose-only effect, or another doubt; inactive = no such curve, though single readings can be large; an effect the other way counts as inactive or inconclusive.
SMILES,pAkt inh,CCT chaperon mod,mIDH1 inhibitor,Mm-Cpn inhibitor,GRP78 ERSR act,GLS inhibitor
Fc1ccc(F)c(C2=NNC(=Nc3ccccc3F)SC2)c1,i,-3,?,-4%,3%,3%
COc1cccc(C(=O)NC2CC3CCCC(C2)N3CC(=O)Nc2ccccc2)c1 (configuration not stated),i,0,3%,0%,-5%,6.3µM*
CCCn1c(=O)c2ccccc2n2c(=S)[nH]nc12,i,0,2%,-6%,-2%,-24%
NC(=O)C1(C(N)=O)OC1c1ccc(Cl)c(Cl)c1 (configuration not stated),i,-57*,2%,-1%,-1%,0%
CCCCCCN1CCN(C2CN(Cc3cn(Cc4cc(C)cc(C)c4)nn3)S(=O)(=O)C2)CC1 (configuration not stated),i,-3,nt,nt,nt,-5%
CCCN1CCN(C(=O)c2cnn(-c3ncc4c(n3)-c3ccccc3CCC4)c2COC)CC1,nt,nt,nt,nt,-5%,nt
O=C(NCCc1cccnc1)c1cnn(-c2ncc3c(n2)-c2ccccc2CC3)c1C1CC1,nt,nt,nt,nt,-1%,nt
Cc1cc2c(c(-c3cnccn3)c1)OC(CNC(=O)c1cc(C(C)C)[nH]n1)C2 (configuration not stated),nt,nt,nt,nt,-4%,nt
O=c1c2c([N+](=O)[O-])cc([N+](=O)[O-])cc2sn1-c1ccc(Br)cc1,i,0,0%,-7%,2%,11µM*
O=C(Nc1ccc2c(c1)OCCO2)C1CCCN1S(=O)(=O)c1ccc(Cl)cc1 (configuration not stated),-111%*,0,-1%,0%,-2%,15%
Cc1ccc(-n2c(-c3ccccc3)n[nH]c2=S)c(C)c1,i,-2,0%,-3%,-5%,-30%
Cc1cc(SCC(=O)c2ccc3c(c2)OCO3)nc2ccccc12,i,-69*,-2%,?,4%,-4%
O=C(COC(=O)/C=C/c1ccccc1Cl)NCCc1ccc(Cl)cc1Cl,i,-39*,2%,2%,-3%,-7%
CC1CCCCN1CCNC(=O)C1CCN(S(=O)(=O)c2cccc3nsnc23)CC1 (configuration not stated),nt,-34*,6%,2%,-2%,-4%
Cc1cc(C(=O)N2CCOc3ccc(CN4CCC(Oc5cccnc5)CC4)cc3C2)c(C)o1,nt,nt,nt,nt,-9%,nt
CC(C)c1nc2sc3c(=O)n(N)cnc3c2c2c1COC(C)(C)C2,i,0,3%,0%,-1%,1%
CCCn1c(SCC(=O)NCc2ccco2)nnc1C(C)C,i,-42*,2%,0%,-6%,-6%
NC(=O)c1cnn2c1NC(c1ccc(F)cc1)CC2C(F)(F)F (configuration not stated),-111%*,1,0%,0%,-4%,2%
CCN(CC)c1ccc(NC(=O)Nc2ccccc2)cc1,i,2,6%,-2%,-6%,13µM*
CCN1C(=O)/C(=C2/C=CC=CN2C)SC1=S,i,-2,3%,-2%,-3%,28%
Oc1cc(-c2nc3ccccc3s2)cc2c1OCCN(Cc1cccn1-c1ncccn1)C2,nt,nt,nt,nt,-3%,nt
C/C(=N\Nc1ccc(Cl)c(C(=O)O)c1)c1ccc2c(c1)OCO2,i,-55*,10%,-2%,3%,-13%
CN(Cc1ccc(C(C)(C)C)cc1)c1cccc2ccccc12,nt,nt,nt,nt,-3%,-2%
O=C1C2=C(Nc3ccccc3SC2c2ccco2)c2ccccc21 (configuration not stated),-114%*,1,10%,-3%,-4%,7%
CC(=NCCCn1ccnc1)c1c(C)[nH]n(-c2ccc([N+](=O)[O-])cc2)c1=O,i,-3,2%,40µM*,-2%,-5%
SMILES,pAkt inh,CCT chaperon mod,mIDH1 inhibitor,Mm-Cpn inhibitor,GRP78 ERSR act,GLS inhibitor
CC(C)n1nnnc1SCC(=O)c1ccc2c(c1)OCCO2,i,3,4%,-3%,-10%,47%
COCC1CCCN(Cc2ccc3c(c2)CN(C(=O)c2ccc(OC)nc2OC)CCO3)C1 (configuration not stated),nt,nt,nt,nt,-5%,nt
CCN(CC)c1ccc(C(=O)Nc2cccc(F)c2)cc1,-115%*,-1,7%,-12%,-6%,1%
CCOC(=O)N1CCN(C(=O)Cc2ccc(-n3c(=O)[nH]c4ccccc4c3=O)cc2)CC1,-109%*,-1,-3%,1%,-3%,10%
COc1ccc(CCNC(=O)c2cnn(-c3nccc(-c4cccs4)n3)c2C)cc1OC,nt,nt,nt,nt,11%,nt
CCOCc1nnc(NC(=O)c2ccco2)s1,-123%*,2,1%,-2%,-4%,-27%
CCCn1c(=O)c(C(=O)Nc2ccccc2C(=O)OC)c(O)c2ccccc21,-104%*,1,-4%,0%,6%,0%
Fc1ccc(N=C2NN=C(c3cc(F)ccc3F)CS2)cc1,i,-2,11µM*,-13%,6%,-10%
CCN(CC)S(=O)(=O)c1ccc(-c2nnc(SCc3nnc(-c4ccc(C)cc4)o3)n2CC)cc1,nt,1,2%,0%,0%,nt
O=C(Cc1cccs1)NC1C(=O)N2C(C(=O)[O-])=C(C[n+]3ccccc3)CSC12 (configuration not stated),nt,nt,nt,nt,-5%,11µM*
CCOC(=O)C[n+]1c(C)ccc2c1CCC2,-109%*,-1,2%,1%,-4%,2%
c1ccc2[nH]c(SCc3cn4cccnc4n3)nc2c1,i,-10,7%,-3%,-3%,2%
CCCn1cnc2c(oc3ccccc32)c1=O,i,-3,3%,2%,1%,-5%
Nc1cc2nc3ccccc3oc-2cc1=O,i,-2,11%,-3%,-5%,2%
COc1ccccc1-n1cnnc1SCC(=O)NCc1cccs1,-111%*,0,7%,-2%,-2%,13%
CN1CCN(S(=O)(=O)c2cccc(S(=O)(=O)c3ccc(Cl)c(Cl)c3)c2)CC1,-108%*,-1,0%,1%,-5%,0%
COc1cc(C(=O)NCC(=O)OCc2ccccc2Cl)cc(OC)c1OC,i,-35*,9%,4%,-2%,1%
COc1ccc(-c2cc(=O)c3c(O)c(OC)c(OC)c(OC)c3o2)cc1OC,nt,nt,nt,nt,-5%,nt
CC(O)(c1cccc(F)c1)c1nc(-c2ccccc2)cs1 (configuration not stated),i,-1,nt,nt,-1%,2%
